How the values were obtained:
[1] = target: T1, Serine/threonine-protein kinase 17A (Homo sapiens) (UniProt Q9UEE5); conditions: at 1 µM
T1 sequence (whole entry): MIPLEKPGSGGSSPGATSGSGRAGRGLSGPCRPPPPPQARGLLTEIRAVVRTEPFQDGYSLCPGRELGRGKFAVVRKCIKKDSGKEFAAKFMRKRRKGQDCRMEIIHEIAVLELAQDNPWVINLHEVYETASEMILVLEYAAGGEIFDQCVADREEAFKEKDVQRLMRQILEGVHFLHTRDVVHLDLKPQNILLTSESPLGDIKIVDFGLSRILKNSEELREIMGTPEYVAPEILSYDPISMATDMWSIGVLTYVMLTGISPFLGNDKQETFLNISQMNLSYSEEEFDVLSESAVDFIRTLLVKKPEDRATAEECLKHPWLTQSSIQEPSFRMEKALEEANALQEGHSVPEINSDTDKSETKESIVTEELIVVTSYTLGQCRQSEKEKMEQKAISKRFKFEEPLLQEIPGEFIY

[2] = target: T1, Serine/threonine-protein kinase 17A (Homo sapiens); conditions: at 10 µM
[3] = target: T2, Dual specificity tyrosine-phosphorylation-regulated kinase 2 (Homo sapiens) (UniProt Q92630); conditions: at 1 µM
T2 sequence (whole entry): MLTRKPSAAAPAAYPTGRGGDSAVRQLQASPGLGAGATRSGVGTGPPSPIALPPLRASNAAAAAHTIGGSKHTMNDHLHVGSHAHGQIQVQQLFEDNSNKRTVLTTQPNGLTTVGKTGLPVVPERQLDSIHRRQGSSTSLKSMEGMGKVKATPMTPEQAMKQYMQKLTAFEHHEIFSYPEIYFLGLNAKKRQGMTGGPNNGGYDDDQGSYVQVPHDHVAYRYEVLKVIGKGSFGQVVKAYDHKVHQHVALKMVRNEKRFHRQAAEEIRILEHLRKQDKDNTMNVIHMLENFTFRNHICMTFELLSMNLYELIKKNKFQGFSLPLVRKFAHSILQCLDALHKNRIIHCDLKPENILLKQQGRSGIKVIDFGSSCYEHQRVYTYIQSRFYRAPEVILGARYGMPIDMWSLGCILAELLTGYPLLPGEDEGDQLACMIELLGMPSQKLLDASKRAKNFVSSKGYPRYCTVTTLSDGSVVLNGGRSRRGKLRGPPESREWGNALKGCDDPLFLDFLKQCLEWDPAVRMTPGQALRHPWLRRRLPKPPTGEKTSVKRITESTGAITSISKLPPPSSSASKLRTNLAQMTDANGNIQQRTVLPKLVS

[4] = target: T2, Dual specificity tyrosine-phosphorylation-regulated kinase 2 (Homo sapiens); conditions: at 10 µM
[5] = target: T3, Ephrin type-A receptor 1 (Homo sapiens) (UniProt P21709); conditions: at 1 µM
T3 sequence (whole entry): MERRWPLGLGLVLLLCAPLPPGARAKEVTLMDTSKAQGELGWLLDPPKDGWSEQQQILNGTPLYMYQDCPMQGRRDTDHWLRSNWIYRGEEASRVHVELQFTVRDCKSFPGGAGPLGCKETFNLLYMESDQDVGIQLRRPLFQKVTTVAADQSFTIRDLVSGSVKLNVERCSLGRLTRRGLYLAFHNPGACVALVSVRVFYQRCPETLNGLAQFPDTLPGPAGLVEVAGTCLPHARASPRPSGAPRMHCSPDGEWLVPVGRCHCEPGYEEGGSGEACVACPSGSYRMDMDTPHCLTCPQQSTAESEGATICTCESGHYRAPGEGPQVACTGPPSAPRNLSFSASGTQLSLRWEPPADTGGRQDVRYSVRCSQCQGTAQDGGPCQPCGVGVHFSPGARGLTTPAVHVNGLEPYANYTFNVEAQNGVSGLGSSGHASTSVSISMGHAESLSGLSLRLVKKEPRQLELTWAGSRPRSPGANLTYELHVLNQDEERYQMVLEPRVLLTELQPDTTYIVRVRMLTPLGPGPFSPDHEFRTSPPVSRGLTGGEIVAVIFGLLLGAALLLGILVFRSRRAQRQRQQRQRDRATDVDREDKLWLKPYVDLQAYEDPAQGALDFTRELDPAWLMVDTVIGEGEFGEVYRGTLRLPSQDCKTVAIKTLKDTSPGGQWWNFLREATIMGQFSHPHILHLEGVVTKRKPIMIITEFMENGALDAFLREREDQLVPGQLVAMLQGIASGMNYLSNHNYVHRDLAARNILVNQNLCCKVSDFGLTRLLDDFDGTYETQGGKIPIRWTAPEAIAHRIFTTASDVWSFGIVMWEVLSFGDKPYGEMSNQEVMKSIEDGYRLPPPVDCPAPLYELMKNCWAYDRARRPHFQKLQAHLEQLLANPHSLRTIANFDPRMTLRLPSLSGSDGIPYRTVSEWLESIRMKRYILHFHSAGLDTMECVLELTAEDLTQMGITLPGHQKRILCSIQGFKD

[6] = target: T3, Ephrin type-A receptor 1 (Homo sapiens); conditions: at 10 µM
[7] = target: Ephrin type-A receptor 2 (Homo sapiens) (UniProt P29317); conditions: at 1 µM
Chain of Ephrin type-A receptor 2 (Homo sapiens) (P29317 whole entry): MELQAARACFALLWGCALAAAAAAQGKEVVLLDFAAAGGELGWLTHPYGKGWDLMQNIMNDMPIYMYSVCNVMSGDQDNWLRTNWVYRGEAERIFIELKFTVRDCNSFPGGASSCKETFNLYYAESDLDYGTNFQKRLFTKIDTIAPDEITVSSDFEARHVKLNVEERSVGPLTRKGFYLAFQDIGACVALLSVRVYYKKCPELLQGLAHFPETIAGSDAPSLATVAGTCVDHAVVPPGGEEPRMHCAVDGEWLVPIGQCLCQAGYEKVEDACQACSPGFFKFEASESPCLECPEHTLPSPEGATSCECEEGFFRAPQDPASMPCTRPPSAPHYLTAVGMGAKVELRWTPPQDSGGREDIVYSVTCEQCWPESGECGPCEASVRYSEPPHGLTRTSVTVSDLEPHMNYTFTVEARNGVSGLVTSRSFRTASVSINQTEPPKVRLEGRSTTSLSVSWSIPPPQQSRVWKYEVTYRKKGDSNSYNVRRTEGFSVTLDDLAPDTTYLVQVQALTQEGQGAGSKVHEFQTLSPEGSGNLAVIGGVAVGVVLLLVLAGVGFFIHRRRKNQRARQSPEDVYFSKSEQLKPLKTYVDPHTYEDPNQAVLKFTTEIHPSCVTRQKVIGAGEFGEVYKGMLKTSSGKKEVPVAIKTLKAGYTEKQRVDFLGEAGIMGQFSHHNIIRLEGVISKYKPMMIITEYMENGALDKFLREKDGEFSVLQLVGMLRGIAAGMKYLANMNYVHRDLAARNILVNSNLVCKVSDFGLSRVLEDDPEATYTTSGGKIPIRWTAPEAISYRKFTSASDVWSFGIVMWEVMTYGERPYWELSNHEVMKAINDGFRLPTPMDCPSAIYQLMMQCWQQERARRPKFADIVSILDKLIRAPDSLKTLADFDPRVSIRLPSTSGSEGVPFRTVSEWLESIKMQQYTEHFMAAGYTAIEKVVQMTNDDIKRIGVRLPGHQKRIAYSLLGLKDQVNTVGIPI

[8] = target: Ephrin type-A receptor 2 (Homo sapiens) (UniProt P29317); conditions: at 10 µM
[9] = target: T4, Ephrin type-A receptor 3 (Homo sapiens) (UniProt P29320); conditions: at 1 µM
T4 sequence (whole entry): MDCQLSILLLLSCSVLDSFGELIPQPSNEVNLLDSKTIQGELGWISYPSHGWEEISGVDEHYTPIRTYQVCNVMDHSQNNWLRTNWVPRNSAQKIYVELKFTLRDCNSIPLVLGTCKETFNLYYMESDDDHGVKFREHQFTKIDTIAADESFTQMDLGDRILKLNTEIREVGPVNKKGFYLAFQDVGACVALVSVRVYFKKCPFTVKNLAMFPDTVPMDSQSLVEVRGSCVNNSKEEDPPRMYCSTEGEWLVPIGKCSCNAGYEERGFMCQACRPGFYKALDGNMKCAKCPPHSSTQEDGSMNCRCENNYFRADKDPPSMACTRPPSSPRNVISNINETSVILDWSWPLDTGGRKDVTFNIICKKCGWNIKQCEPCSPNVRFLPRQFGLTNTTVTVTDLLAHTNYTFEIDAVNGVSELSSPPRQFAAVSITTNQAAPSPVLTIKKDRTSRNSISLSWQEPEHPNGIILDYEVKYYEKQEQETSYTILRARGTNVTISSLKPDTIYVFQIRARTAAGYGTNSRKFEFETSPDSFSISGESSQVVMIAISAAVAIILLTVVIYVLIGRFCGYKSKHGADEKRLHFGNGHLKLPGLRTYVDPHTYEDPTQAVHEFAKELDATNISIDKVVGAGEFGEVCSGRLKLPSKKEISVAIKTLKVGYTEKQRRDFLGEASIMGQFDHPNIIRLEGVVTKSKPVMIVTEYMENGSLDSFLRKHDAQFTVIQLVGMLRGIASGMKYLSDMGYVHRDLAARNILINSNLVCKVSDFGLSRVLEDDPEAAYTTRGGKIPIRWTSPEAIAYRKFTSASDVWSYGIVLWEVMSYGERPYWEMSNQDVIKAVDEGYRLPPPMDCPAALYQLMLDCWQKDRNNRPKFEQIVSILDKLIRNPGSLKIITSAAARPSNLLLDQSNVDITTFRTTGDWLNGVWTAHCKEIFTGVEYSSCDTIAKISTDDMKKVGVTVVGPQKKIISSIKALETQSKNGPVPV

[10] = target: T4, Ephrin type-A receptor 3 (Homo sapiens); conditions: at 10 µM
[11] = target: Ephrin type-A receptor 4 (Homo sapiens) (UniProt P54764); conditions: at 1 µM
Chain of Ephrin type-A receptor 4 (Homo sapiens) (P54764 whole entry): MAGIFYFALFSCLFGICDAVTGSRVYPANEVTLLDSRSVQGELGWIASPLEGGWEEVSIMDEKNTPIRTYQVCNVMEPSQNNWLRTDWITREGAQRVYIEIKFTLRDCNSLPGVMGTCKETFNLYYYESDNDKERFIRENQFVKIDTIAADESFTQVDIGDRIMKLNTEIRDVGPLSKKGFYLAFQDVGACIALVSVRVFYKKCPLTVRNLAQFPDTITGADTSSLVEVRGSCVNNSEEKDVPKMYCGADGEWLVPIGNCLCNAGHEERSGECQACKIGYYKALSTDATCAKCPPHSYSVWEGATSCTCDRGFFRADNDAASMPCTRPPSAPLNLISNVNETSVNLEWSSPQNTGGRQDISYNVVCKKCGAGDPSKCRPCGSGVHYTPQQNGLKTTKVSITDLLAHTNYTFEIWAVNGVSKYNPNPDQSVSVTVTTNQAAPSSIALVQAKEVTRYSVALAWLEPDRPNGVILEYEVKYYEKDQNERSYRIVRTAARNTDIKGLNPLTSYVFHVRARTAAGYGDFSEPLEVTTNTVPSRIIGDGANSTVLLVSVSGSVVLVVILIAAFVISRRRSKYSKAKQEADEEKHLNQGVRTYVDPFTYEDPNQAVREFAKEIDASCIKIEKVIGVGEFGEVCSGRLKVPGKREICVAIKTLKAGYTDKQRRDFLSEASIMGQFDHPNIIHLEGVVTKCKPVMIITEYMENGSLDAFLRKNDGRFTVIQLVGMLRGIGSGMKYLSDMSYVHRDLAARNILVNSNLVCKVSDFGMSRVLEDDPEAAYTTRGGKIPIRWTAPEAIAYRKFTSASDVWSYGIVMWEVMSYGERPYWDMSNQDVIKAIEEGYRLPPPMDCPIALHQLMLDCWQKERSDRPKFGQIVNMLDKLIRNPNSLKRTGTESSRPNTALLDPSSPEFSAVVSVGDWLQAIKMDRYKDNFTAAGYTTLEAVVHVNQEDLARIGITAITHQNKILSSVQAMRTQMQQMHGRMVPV

[12] = target: Ephrin type-A receptor 5 (Homo sapiens) (UniProt P54756); conditions: at 1 µM
Chain of Ephrin type-A receptor 5 (Homo sapiens) (P54756 whole entry): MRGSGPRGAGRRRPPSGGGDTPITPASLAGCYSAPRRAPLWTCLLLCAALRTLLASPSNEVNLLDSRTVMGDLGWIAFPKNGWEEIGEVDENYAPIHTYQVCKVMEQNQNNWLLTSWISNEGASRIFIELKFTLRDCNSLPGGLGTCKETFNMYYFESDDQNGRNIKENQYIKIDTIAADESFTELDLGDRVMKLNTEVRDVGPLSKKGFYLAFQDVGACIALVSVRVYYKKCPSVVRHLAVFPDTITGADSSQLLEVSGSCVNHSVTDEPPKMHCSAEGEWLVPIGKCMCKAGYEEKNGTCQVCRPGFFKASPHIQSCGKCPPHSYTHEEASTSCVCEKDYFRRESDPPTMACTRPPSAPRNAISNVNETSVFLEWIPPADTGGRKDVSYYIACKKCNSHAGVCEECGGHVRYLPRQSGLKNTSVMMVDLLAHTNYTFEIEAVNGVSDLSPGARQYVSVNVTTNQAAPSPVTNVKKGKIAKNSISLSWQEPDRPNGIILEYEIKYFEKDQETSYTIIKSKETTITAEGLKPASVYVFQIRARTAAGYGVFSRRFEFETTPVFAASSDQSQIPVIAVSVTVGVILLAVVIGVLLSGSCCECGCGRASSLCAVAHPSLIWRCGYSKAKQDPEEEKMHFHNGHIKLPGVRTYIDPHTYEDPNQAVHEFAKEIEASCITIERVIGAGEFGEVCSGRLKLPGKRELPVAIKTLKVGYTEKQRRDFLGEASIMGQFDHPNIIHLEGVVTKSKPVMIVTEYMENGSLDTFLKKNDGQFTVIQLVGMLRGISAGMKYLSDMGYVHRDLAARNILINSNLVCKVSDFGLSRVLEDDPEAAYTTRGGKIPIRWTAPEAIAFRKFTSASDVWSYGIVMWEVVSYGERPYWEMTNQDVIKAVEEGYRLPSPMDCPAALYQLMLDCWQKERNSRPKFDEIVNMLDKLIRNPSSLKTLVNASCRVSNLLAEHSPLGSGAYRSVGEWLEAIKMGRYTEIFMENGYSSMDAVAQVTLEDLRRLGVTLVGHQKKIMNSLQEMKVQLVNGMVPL

[13] = target: Ephrin type-A receptor 5 (Homo sapiens) (UniProt P54756); conditions: at 10 µM
[14] = target: Ephrin type-A receptor 7 (Homo sapiens) (UniProt Q15375); conditions: at 1 µM
Chain of Ephrin type-A receptor 7 (Homo sapiens) (Q15375 28-998 limits assumed): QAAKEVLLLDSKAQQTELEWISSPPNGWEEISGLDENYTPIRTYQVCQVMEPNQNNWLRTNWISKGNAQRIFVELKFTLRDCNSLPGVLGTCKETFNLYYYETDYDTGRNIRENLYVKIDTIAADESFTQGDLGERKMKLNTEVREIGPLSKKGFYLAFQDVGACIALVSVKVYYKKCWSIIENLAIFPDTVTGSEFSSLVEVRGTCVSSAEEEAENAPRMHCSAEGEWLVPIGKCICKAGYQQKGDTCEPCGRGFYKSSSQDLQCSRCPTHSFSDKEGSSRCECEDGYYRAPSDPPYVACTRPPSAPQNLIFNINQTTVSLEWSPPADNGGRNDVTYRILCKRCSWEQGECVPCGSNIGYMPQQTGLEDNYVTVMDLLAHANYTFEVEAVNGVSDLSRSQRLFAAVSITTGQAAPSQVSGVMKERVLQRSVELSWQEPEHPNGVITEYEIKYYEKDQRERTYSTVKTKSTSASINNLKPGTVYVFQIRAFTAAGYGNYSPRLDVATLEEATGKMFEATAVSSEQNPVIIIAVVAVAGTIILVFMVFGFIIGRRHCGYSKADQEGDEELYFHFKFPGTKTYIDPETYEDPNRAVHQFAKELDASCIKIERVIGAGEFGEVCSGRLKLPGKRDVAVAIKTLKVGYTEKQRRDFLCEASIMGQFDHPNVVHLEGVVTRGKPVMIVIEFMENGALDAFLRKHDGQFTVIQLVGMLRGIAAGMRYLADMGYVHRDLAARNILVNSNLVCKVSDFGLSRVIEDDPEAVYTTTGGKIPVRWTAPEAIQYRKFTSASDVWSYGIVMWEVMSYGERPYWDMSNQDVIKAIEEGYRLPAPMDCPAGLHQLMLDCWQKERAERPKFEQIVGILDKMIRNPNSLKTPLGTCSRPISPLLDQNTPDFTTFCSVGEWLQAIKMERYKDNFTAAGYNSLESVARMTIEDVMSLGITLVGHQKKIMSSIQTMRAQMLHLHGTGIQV

[15] = target: Ephrin type-A receptor 7 (Homo sapiens) (UniProt Q15375); conditions: at 10 µM
[16] = target: T5, Ephrin type-A receptor 8 (Homo sapiens) (UniProt P29322); conditions: at 1 µM
T5 sequence (whole entry): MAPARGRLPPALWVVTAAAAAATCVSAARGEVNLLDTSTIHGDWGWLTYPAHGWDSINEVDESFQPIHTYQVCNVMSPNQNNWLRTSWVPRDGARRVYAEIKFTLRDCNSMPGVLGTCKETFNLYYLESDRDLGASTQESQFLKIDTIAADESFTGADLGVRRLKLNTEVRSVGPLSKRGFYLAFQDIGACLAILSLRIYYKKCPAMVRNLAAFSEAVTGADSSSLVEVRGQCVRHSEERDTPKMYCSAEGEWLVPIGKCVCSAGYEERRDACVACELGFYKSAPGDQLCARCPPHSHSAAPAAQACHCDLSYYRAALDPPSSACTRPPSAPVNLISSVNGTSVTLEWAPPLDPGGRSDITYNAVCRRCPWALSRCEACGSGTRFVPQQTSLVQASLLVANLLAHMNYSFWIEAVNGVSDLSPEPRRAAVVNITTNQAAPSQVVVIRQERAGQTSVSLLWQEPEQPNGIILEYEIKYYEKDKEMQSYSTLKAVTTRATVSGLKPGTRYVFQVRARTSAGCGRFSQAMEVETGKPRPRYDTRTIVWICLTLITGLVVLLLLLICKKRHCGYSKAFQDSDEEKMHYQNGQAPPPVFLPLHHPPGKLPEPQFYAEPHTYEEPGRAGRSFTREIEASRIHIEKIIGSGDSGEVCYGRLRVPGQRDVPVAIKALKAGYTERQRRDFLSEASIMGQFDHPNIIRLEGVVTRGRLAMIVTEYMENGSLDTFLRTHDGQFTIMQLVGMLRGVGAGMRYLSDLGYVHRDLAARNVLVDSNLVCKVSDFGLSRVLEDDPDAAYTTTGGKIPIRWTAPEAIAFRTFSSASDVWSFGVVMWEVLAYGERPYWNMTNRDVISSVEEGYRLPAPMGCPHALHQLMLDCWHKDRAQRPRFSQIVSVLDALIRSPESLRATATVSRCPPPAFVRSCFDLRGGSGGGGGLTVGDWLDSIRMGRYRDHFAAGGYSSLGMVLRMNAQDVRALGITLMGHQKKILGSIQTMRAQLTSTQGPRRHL

[17] = target: T5, Ephrin type-A receptor 8 (Homo sapiens); conditions: at 10 µM
[18] = target: T6, Ephrin type-B receptor 1 (Homo sapiens) (UniProt P54762); conditions: at 1 µM
T6 sequence (whole entry): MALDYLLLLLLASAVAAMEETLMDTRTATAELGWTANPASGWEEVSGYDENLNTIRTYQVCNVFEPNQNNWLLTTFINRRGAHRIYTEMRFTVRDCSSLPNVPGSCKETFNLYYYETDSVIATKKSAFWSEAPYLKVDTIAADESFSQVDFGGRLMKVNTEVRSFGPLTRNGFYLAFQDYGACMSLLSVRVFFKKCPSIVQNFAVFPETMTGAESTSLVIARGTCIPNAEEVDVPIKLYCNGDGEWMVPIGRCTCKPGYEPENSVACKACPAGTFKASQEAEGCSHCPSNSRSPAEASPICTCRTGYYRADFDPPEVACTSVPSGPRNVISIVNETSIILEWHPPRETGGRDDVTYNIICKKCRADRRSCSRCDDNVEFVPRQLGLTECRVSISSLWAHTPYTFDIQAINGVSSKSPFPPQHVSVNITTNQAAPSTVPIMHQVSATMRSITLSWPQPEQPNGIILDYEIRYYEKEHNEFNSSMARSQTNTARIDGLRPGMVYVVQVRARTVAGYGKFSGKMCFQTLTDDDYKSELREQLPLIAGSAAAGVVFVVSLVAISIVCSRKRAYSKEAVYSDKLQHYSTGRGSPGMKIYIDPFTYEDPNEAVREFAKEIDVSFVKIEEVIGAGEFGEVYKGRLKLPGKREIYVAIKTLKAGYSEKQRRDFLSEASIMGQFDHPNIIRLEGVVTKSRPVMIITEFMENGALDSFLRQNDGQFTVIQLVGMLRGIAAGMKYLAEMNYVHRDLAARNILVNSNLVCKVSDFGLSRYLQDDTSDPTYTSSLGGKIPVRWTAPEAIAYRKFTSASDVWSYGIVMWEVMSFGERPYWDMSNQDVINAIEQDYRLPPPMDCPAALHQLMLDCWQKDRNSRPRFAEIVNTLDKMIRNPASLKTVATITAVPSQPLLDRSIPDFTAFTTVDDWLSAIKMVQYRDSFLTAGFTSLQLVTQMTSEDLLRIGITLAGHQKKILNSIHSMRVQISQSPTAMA

[19] = target: Ephrin type-A receptor 4 (Homo sapiens) (UniProt P54764); conditions: at 10 µM

| SMILES | residual activity [1] | residual activity [2] | residual activity [3] | residual activity [4] | residual activity [5] | residual activity [6] | residual activity [7] | residual activity [8] | residual activity [9] | residual activity [10] | residual activity [11] | residual activity [12] | residual activity [13] | residual activity [14] | residual activity [15] | residual activity [16] | residual activity [17] | residual activity [18] | residual activity [19] |
| --- | --- | --- | --- | --- | --- | --- | --- | --- | --- | --- | --- | --- | --- | --- | --- | --- | --- | --- | --- |
| CC(C)(C)c1cc(C=C(C#N)C#N)cc(Br)c1O | 147% | 100% | 107% | 101% | 115% | 130% | 107% | 104% | 122% | 106% | 113% | 107% | 97% | 109% | 102% | 117% | 99% | 106% | – |
| COc1cc2ncnc(Nc3ccc(OCc4ccccc4)cc3)c2cc1OC | 116% | 95% | 102% | 94% | 94% | 104% | 125% | 108% | 115% | 113% | 118% | 116% | 104% | 109% | 90% | 118% | 101% | 94% | 93% |
